# Screening data from PubChem BioAssay.
# ALOX12 inhib: 12-hLO (ALOX12) enzyme inhibition; 0.12% of 150,000 active; AID 1452; P18054; purified 12-hLO, xylenol orange hydroperoxide absorbance; Potency, µM (doses to about 57.1 µM), without a hit: at the highest dose activity change, negative = inhibition, hits mostly inhibitors; note: nearly all actives have a fitted effect of over 55% in size
#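 Hydroperoxide output read as Fe(III)-xylenol orange absorbance, 573-to-405 nm ratio, after 30 min reaction with 40 uM arachidonic acid. Enzyme: 150 nM purified human 12hLO, 15 min compound preincubation; 25 mM Hepes pH 7.0, room temperature.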
# HPGD inh: blocks human HPGD enzyme activity; P15428; purified HPGD, NADH fluorescence kinetic, PGE2 substrate; Potency, µM, without a hit: at the top dose activity change, negative = inhibition, hits mostly inhibitors; 4.3% of 150,000 active; active = well fitted inhibition curve with a large enough effect, not every such curve was filed as active; inconclusive = small, poorly fitted or top-dose-only effect, or another doubt; inactive = no such curve, though single readings can be large or run the other way
# Target sequence (P15428 whole entry, looked up): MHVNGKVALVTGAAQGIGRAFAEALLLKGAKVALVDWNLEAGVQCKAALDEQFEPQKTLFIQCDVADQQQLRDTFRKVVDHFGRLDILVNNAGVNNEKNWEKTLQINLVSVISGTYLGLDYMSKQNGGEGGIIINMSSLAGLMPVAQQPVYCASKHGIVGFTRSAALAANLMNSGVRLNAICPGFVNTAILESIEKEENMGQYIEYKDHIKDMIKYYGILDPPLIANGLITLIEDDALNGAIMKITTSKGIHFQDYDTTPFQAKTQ
#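 NADH formation kinetics: reaction with 30 uM PGE2 and 1 mM NAD+ (final), 20 nM enzyme, Tris-HCl pH 8 with Tween 20, after 15 min compound preincubation at room temperature. Fluorescence change, last versus first of five reads.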
# p53ts 39C kill: cytotoxicity in p53ts cells at nonpermissive temperature; H1299-p53A138V viability at 39C, ATP luminescence, 24 h; Potency, µM (series often up to 46.1 µM), inactives show at the highest dose activity change, negative = cell killing, hits mostly cytotoxic; 1.5% of 130,000 active; AID 902; note: nearly all actives have a fitted effect of over 55% in size
# p53ts 32C tox: cytotoxicity in p53ts cells at permissive temperature; H1299-p53A138V at 32C, ATP luminescence viability, 24 h; Potency, µM (doses to about 46.1 µM), inactives show at the highest dose activity change, negative = cytotoxicity, most hits filed as cytotoxic; 0.93% of 130,000 active;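 note: 0% = DMSO and -100% = full killing by reference compound; nearly all actives have a fitted effect of over 55% in size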
#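 Viability by ATPlite luminescence after 24 h compound treatment (up to 46 uM) at the permissive 32C. Cells are H1299 carrying p53 A138V. Scale runs from DMSO basal to 100 uM tamoxifen as full kill; AC50 from Hill fits.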
# Numbers without * were called inactive; u = inconclusive; x = no result given; [ ] = remark or other dose. Only some compounds are listed: those with a hit (about 4.4% of all), similar ones and a draw of the others. Unless noted, calls come from the whole dose curve; as a rule, active = well fitted curve in the direction sought with a large enough effect; inconclusive = small, poorly fitted or top-dose-only effect, or another doubt; inactive = no such curve, though single readings can be large; an effect the other way counts as inactive or inconclusive. Unless noted, % is set by controls: 0 for no effect and ±100 for the full control effect; potency is the fitted concentration of half-maximal effect.
SMILES,ALOX12 inhib,HPGD inh,p53ts 39C kill,p53ts 32C tox
COc1ccccc1-n1cnc2cc(C(=O)NCc3ccco3)ccc21,-8%,13µM*,18%,0%
Cc1ccc(S(=O)(=O)c2nnn3c2nc(N2CCN(c4cccc(C)c4C)CC2)c2ccccc23)cc1C,x,x,x,-2%
COC(=O)CSc1nnc([C@H](Cc2ccccc2)NC(=O)OC(C)(C)C)o1,-5%,-5%,12%,-1%
Cc1ccc(S(=O)(=O)/C(C#N)=C/c2c(N3CC(C)OC(C)C3)nc3ccccn3c2=O)cc1 (stereo not drawn),-11%,14µM*,x,x
CC(C)Oc1ccc(C(=O)NCc2cccs2)cc1,2%,u,x,x
CN1CCc2cc3c(c4c2[C@H]1[C@H](O)c1ccccc1-4)OCO3,-7%,u,x,x
Cc1cc(=O)c2c(O)c3c(O)cc(O)c4c5c(O)cc(O)c6c(O)c7c(=O)cc(C)c8c1c2c(c34)c(c65)c78,u,8.9µM*,x,x
COc1ccc(Nc2oc(COc3ccccc3OC)nc2C#N)cc1,-7%,14µM*,x,x
CC1CCCCN1C(=O)Cc1ccc(Cl)cc1 (stereo not drawn),-1%,11µM*,2%,8%
O=C(CN1C(=O)C(=O)c2ccccc21)NC1CCCCC1,-1%,-6%,0%,-8%
CCCCN(C)C(=O)c1coc(=O)c2ccccc12,-5%,22µM*,-7%,-21%
CC(C)(C)NS(=O)(=O)c1ccc(-c2csnn2)s1,-6%,-20%,x,x
Cc1ccc(CNC(=O)c2ccc(CNc3c(N4CCCC4)c(=O)c3=O)cc2)cc1,-5%,14µM*,x,x
Cc1sc2nc(CN(Cc3cccs3)C(=O)C3CC3)[nH]c(=O)c2c1C,-7%,-9%,7%,11%
O=C(N/N=C/c1ccc(OCC(=O)N2CCCCC2)cc1)c1ccccc1,0%,14µM*,x,x
O=C(O)c1ccc(C(=O)O)c(C(=O)Nc2ccc3c(c2)Cc2ccccc2-3)c1,-6%[11.4 µM],3.2µM*,4%[9.22 µM],3%[9.22 µM]
Cc1cccc(-n2c(-c3csc(C)c3)n[nH]c2=S)c1,-7%,14µM*,x,x
COc1cc(C/C=C\c2ccccc2)c(OC)cc1O,x,-20%,x,x
COc1cccc(C(=O)Nc2ccc(C(=O)O)cc2)c1,1%,x,-1%,10%
Cc1cc(C)c(S(=O)(=O)Nc2ccc(-c3ccc(N4CCCCC4)nn3)cc2)cc1C,x,x,-9%,10%
Cc1c(Cl)c(C(=O)NC2CCCC2)nn1C,4%,35µM*,8%,-2%
COc1ccc(-n2c(=O)c(C)nc3cnc(OC)nc32)cc1,x,x,10%,14%
COc1ccc(-n2c(C)nc3cc(C(=O)NCc4ccco4)ccc32)cc1,-7%,8.9µM*,11%,-4%
COc1cc2c(cc1NC(=O)C(C)OC(=O)C1CC(=O)N(Cc3ccco3)C1)oc1ccccc12 (stereo not drawn),5%,28µM*,x,x
Cc1cc(C(=O)OCC(=O)c2ccc3c(c2)OCCO3)c(C)o1,-6%,20µM*,-7%,-15%
SMILES,ALOX12 inhib,HPGD inh,p53ts 39C kill,p53ts 32C tox
COc1cccc(N2C(=O)CSC23C(=O)N(Cc2ccccc2)c2ccccc23)c1 (stereo not drawn),x,x,-8%,5%
COc1ccccc1NC(=O)Cn1c(=O)n(-c2cccc(Cl)c2)c(=O)c2c1c1cc(C)ccc1n2C,x,x,-3%,8%
COc1cc2c(=O)c(C(=O)c3ccc(C)c(C)c3)cn(Cc3ccc(F)cc3)c2cc1OC,x,x,-7%,3%
Cc1ccc2oc(C(=O)Nc3ccc(S(=O)(=O)Nc4nccc(C)n4)cc3)cc(=O)c2c1,x,x,-7%,2%
CCCCN(C(=O)NC(=O)Nc1nc2ccc(OC)cc2s1)S(C)(=O)=O,-1%,u,u,13µM*
COc1ccccc1NC(=O)Cn1c(=O)n(-c2ccc(C)cc2)c(=O)c2c1cnn2C,x,x,23%,2%
CCOCCn1c(SC)nc2c1c(=O)[nH]c(=O)n2C,2%,20µM*,x,x
O=C(CCCn1c(=O)[nH]c2ccccc2c1=O)NCc1ccccc1Cl,x,x,-24%,-20%
COCCCNC(=O)c1sc2nc(C)c(C(=O)Nc3ccc(C)cc3C)c(-c3ccccc3Cl)c2c1N,x,x,-13%,6%
COc1ccc(OC)c(NC(=O)N2CCC(CN3CCCCC3)CC2)c1,x,x,x,-2%
O=C1c2ccccc2CCCC12N=NCC2c1cccc2ccccc12 (stereo not drawn),2%,-19%,x,x
COc1ccc2ccccc2c1C1CC(=O)N2CN(C3CCCCC3)CSC2=C1C#N (stereo not drawn),-22%,18µM*,22%,37%
CCOC(=O)c1c(-c2cccs2)csc1NC(=O)CSc1ncn[nH]1,4%,u,28%,40%
COc1cccc(Cn2c(=O)c(C)nc3cnc(N(C)C)nc32)c1,x,x,-13%,8%
c1coc(-c2nnc3sc(C4CCCCC4)nn23)c1,-9%,25µM*,x,x
Cc1cccc(NC(=O)CSc2nc(-c3ccccc3)c(C#N)c(=O)[nH]2)c1C,-2%,-15%,x,x
Oc1ccc(-c2nc3cnccn3c2Nc2ccc3c(c2)OCCO3)cc1,u,11µM*,13%,10%
COc1cc(NC(=O)CSc2nc(C)c(C(=O)Nc3ccccc3)c(-c3ccc(OC)c(OC)c3)c2C#N)c(OC)cc1Cl,x,x,1%,2%
CCc1nc(SCC(=O)c2cc(C)ccc2C)n[nH]1,-13%,40µM*,16%,-3%
COc1ccccc1N=c1oc2cc(O)ccc2cc1C(N)=O,-8%,u,13µM*,u
COc1ccccc1NC(=O)c1ccc(S(=O)(=O)N2CCCC2)cc1,1%,-10%,1%,10%
O=C(Cc1ccccc1)c1nc2ccccc2s1,-5%,22µM*,x,x
O=C(c1cc2ncc(Br)cn2n1)N1CCOCC1,1%,22µM*,0%,0%
C=CCn1c(-c2ccc(OC)cc2)nc2ccccc21,-2%,u,u,16µM*
COc1cc(OC)cc(C(=O)Nc2cc(-c3nc4ccccc4[nH]3)ccc2C)c1,x,x,-7%,-10%
SMILES,ALOX12 inhib,HPGD inh,p53ts 39C kill,p53ts 32C tox
O=c1[nH]c2ccc(NCc3ccc(-c4ccccc4F)o3)cc2[nH]1,x,x,-14%,-11%
Cn1cnc2c(=O)oc3ccc(S(=O)(=O)Nc4ccc(F)cc4)cc3c21,x,x,13µM*,-15%
Cn1cc(C(=O)N2CCN(c3cccc(C(F)(F)F)c3)CC2)c2c3ccccc3n(C)c2c1=O,x,x,13µM*,-5%
Nc1nnc(SCCCC(=O)c2ccc(Br)cc2)s1,2%,3.5µM*,u,9%
CCOc1ccc(N2C(=O)CC(N(C)Cc3ccccc3)C2=O)cc1 (stereo not drawn),2%,-11%,x,x
O=C(CCC1N=C2c3ccccc3N=C(SCC(=O)Nc3ccc(F)cc3)N2C1=O)NCc1cccs1 (stereo not drawn),x,x,-3%,14%
Fc1ccccc1CSc1nnc(-c2cccs2)o1,-4%,28µM*,-5%,-10%
Cc1ccc(C)c(NC(=O)CSc2nc(=O)n(CCN(C)C)c3c2CCC3)c1,x,x,33%,-2%
Cc1cccc(Oc2nc3ccccn3c(=O)c2/C=C(\C#N)c2nc3ccccc3s2)c1C,x,x,1%,-4%
CCN(CC(=O)NC1CCCCC1)S(=O)(=O)c1ccc(Cl)cc1,1%,-2%,7%,0%
N#C/C(=C\c1ccc(-c2ccccc2)o1)C(=O)Nn1cnnc1,-12%,16µM*,x,x
